# Test results taken from PubChem BioAssay AID504397 (Broad Institute, 2011).
# Entries with a potency or affinity are not part of this list. Calls of active or inactive are those of the source. No rule for the calls is given here.
# Test: toxicity toward cultured mammalian cells – cell-based, plate reader, cherry-pick samples, cytotoxicity control, dose response (AID 504397)
row,SMILES,outcome
1,O=C(Nc1sc2c(c1C(=O)c1ccc(Cl)cc1)CCCC2)c1cccnc1,inactive
2,CN(C)CCN(C(=O)c1ccc2ccccc2c1)c1nc2ccc(Br)cc2s1,inactive
3,Cc1ccccc1NS(=O)(=O)c1ccc(C(=O)NCC(c2ccccc2)N(C)C)cc1 (centres undefined),inactive
4,Cc1ccc(N=Cc2c(O)n(C)c(=O)n(C)c2=O)nc1,inactive
5,O=C(Nc1ccc(Cl)c([N+](=O)[O-])c1)C(Sc1ccccc1)c1ccccc1 (centres undefined),inactive
6,CS(=O)(=O)Cc1ccc(C(=O)N(CCc2ccccc2)Cc2ccccc2)cc1,inactive
7,O=C(CCNS(=O)(=O)c1ccc2[nH]c(=O)oc2c1)NCc1ccccc1,inactive
8,O=C(Nc1ccc2c(c1)CCC2)c1ccccc1Br,inactive
9,CCCOc1ccc(-c2c(C(=O)N/N=C/c3cccs3)nnn2-c2nonc2N)cc1,inactive
10,CN(C(=O)COC(=O)c1cn(-c2ccccc2)nc1-c1ccccc1)C1CCS(=O)(=O)C1 (centres undefined),inactive
11,Cc1ccc(/C=N/NC(=O)c2nnn(-c3nonc3N)c2C(C)C)o1,inactive
12,CN1C(=O)/C(=C/c2cccc(Cl)c2)Sc2ccc(C(=O)N3CCOCC3)cc21,inactive
13,CCCCCCCCCCOC(=O)Cn1c(COc2ccccc2C)[n+](C)c2ccccc21,inactive
14,CCn1cc(/C=C(\NC(=O)c2ccccc2F)C(=O)N2CCOCC2)c2ccccc21,inactive
